Reference: the supplement of paper PMC10811239

The compounds below were run on LEGO organoid PT (PTEN-/-; TP53-/-) (assay: bioluminescence (viable cell) signal fold change after vs before treatment, normalised to DMSO (ratio); higher = more tumour cell growth / less inhibition). Settings: 10 µM; treatment time 6 days.
Experimental: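 Luc2-labelled iPSC-derived glioblastoma-like organoids (LEGOs, genotypes PT = PTEN-/-;TP53-/-, PTCC = plus CDKN2A/B-/-, PTN = plus NF1-/-) were treated with 10 uM drug for 6 days (applied every other day) at 37 C. Bioluminescence imaging was done before treatment and 2 days after the last dose. BLI signals were normalised to the DMSO control on the same day and then to the pre-treatment signal (N=3).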
Work on COc1ccc(C(CN(C)C)C2(O)CCCCC2)cc1.Cl (configuration not stated) [Venlafaxine hydrochloride] yielded a bioluminescence of 0.615.
With NCC1(CC(=O)O)CCCCC1 [Gabapentin] the bioluminescence was 1.08.
In the case of NCC(CC(=O)O)c1ccc(Cl)cc1 (configuration not stated) [Baclofen], the bioluminescence is reported as 0.694.
In the case of CCN(C)C(=O)Oc1cccc([C@H](C)N(C)C)c1 [Rivastigmine], the bioluminescence is reported as 1.31.
Compound CN[C@@H]1C[C@H]2O[C@@](C)([C@@H]1OC)n1c3ccccc3c3c4c(c5c6ccccc6n2c5c31)C(=O)NC4 [Staurosporine] has a bioluminescence of 0.0178.
Compound O=C(O)CCCc1ccc(N(CCCl)CCCl)cc1 [Chloroambucil] has a bioluminescence of 1.03.
Work on Cl.Cn1c(CCCC(=O)O)nc2cc(N(CCCl)CCCl)ccc21 [Bendamustine hydrochloride] yielded a bioluminescence of 0.772.
In the case of CCN(C)C(=O)Oc1cccc([C@H](C)N(C)C)c1.O=C(O)[C@H](O)[C@@H](O)C(=O)O [Rivastigmine tartrate], the bioluminescence is reported as 2.08.
Work on CCOC(=O)c1cncn1[C@H](C)c1ccccc1 [Etomidate] yielded a bioluminescence of 1.09.
With CCC1(c2ccc(N)cc2)CCC(=O)NC1=O (configuration not stated) [Aminoglutethimide] the bioluminescence was 0.724.
CC(C)C[C@H]1C(=O)N2CCC[C@H]2[C@]2(O)O[C@](NC(=O)[C@@H]3C[C@@H]4c5cccc6[nH]cc(c56)C[C@H]4N(C)C3)(C(C)C)C(=O)N12.CC(C)[C@@]1(NC(=O)[C@@H]2C[C@@H]3c4cccc5[nH]cc(c45)C[C@H]3N(C)C2)O[C@@]2(O)[C@@H]3CCCN3C(=O)[C@H](Cc3ccccc3)N2C1=O.CC(C)[C@H]1C(=O)N2CCC[C@H]2[C@]2(O)O[C@](NC(=O)[C@@H]3C[C@@H]4c5cccc6[nH]cc(c56)C[C@H]4N(C)C3)(C(C)C)C(=O)N12.CCC(C)[C@H]1C(=O)N2CCC[C@H]2[C@]2(O)O[C@](NC(=O)[C@@H]3C[C@@H]4c5cccc6[nH]cc(c56)C[C@H]4N(C)C3)(C(C)C)C(=O)N12.CS(=O)(=O)O [Dihydroergotoxine mesylate] showed a bioluminescence of 0.998.
CN(C)C(=O)Oc1ccc[n+](C)c1.[Br-] [Mestinon] gave a bioluminescence of 0.942.
COc1cc2c(cc1OC)[C@@H]1CC(=O)[C@@H](CC(C)C)CN1CC2.COc1cc2c(cc1OC)[C@H]1CC(=O)[C@H](CC(C)C)CN1CC2 [Tetrabenazine] was tested, and the bioluminescence was 0.657.
Compound Cc1cccc([C@H](C)c2cnc[nH]2)c1C.Cl [Dexmedetomidine HCl] has a bioluminescence of 0.872.
For CC[C@@H](C(N)=O)N1CCCC1=O [Levetiracetam], the bioluminescence was 0.803.
In the case of CC(C)c1cccc(C(C)C)c1O [Propofol], the bioluminescence is reported as 1.34.
Compound Cc1n[nH]cc1-c1cc2[nH]c([C@@H]3CC4CCN3CC4)nc(=O)c2s1 [Simurosertib] has a bioluminescence of 1.6.
